B2AR arrestin: beta2AR (human) beta-arrestin recruitment activity | beta-arrestin recruitment to beta2AR, cell-based reporter | 330,000 tested, 0.02% active | AID 492947 | Potency, µM (series often up to 46.1 µM), inactives show at the highest dose activation, most hits filed as activators; active = well fitted activation curve with a large enough effect; inconclusive = small, poorly fitted or top-dose-only effect;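 also: potency is read from the fitted curve at half-maximal effect; 0% = DMSO controls and full agonism = EC100 isoproterenol or metaproterenol; nearly all actives have a fitted effect of over 65% in size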
DRD3 agonist: agonists of human D3 dopamine receptor; P35462; D3R DiscoveRx beta-arrestin cells, luminescence, 90 min; max activation, %; 410,000 tested, 0.58% active; in the data active = max activation above about 30%; also: 0% is about no effect
Target sequence (P35462 whole entry, looked up): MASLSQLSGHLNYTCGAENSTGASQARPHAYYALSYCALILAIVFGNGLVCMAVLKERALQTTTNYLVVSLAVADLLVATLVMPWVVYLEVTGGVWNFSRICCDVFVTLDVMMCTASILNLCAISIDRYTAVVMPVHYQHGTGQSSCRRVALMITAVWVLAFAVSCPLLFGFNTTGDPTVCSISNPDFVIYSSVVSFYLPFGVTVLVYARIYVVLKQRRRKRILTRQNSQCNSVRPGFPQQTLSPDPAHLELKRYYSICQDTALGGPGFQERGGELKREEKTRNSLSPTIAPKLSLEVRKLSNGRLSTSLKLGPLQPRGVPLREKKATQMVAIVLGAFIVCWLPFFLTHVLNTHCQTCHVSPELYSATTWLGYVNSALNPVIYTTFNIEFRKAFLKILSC
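Cells at 1500/well, incubated overnight, then treated with pinned compounds (dopamine as control) for 90 min at 37 degrees C. DiscoveRx reagent added for 30 - 60 minutes at room temperature; luminescence read.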
TSHR antagonist: antagonists of human thyroid stimulating hormone receptor. P16473. TSHR-expressing cells, TSH-stimulated cAMP HTRF, 2 h; hits give low values. activity change, negative = inhibition, % at 11.5 µM. 330,000 tested, 0.2% active;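 active = activity change below a set negative limit, meaning inhibition stronger than a set level, cut at about -70% in these data; inconclusive = activity change between two set negative limits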; also: % is scaled to controls: 0 for no effect and ±100 for the full control effect
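Read-out is FRET at 665 nm (cryptate excitation 337 nm) from a cryptate-tagged anti-cAMP antibody, competed by cell cAMP against cAMP-d2. Compounds are tested on freshly harvested TSHR cells challenged with 4nM TSH (EC80) for 2 hours at 37 deg C.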
D3 antag: D3 dopamine receptor (human) antagonism | D3R cells, DiscoveRx beta-arrestin luminescence, antagonist mode; hits give low values | max response, negative = inhibition, % | 360,000 tested, 2.5% active; in the data active = max response below about -50%; inconclusive = no clear call, values can overlap the other calls; also: % is scaled to controls: 0 for no effect and ±100 for the full control effect
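Cells plated overnight at 1500 cells/well, then exposed to library compounds with dopamine controls for 90 minutes at 37 degrees C. DiscoveRx reagent added for 30–60 minutes at room temperature; luminescence read, quantitative HTS format.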
Numbers without * were called inactive. Only some compounds are listed: those with a hit (about 2.9% of all), similar ones and a draw of the others.

For COc1ccc(/C=C(\C#N)C(=O)NC(C)c2ccccc2)cc1O (centres undefined) the results were B2AR arrestin 0%, DRD3 agonist -3, TSHR antagonist -4 and D3 antag 8.
Cc1cccc(C)c1NC(=O)CN1CCC(Cc2ccccc2)CC1 was read as DRD3 agonist -9 and D3 antag -69*.
Screening O=S(=O)(c1ccc(C2CCCCC2)cc1)N1CCN(c2cc(Cl)ccc2Cl)CC1 returned DRD3 agonist 3.
CN(C)CCCNc1oc(-c2ccccc2Cl)nc1S(=O)(=O)c1ccccc1 was read as B2AR arrestin 0%, DRD3 agonist -21, TSHR antagonist 13 and D3 antag -72*.
For Cc1cccc(NC(=O)NCCN2CCN(c3ccccc3)CC2)c1C the results were B2AR arrestin 0%, DRD3 agonist 8, TSHR antagonist 4 and D3 antag -71*.
`COC1=CC(=O)c2ccccc2C1=O` gave B2AR arrestin -1%, DRD3 agonist -38, TSHR antagonist 35 and D3 antag -71*.
O=C(NCCN1CCC(n2c(=O)[nH]c3ccccc32)CC1)c1ccccc1Cl was read as DRD3 agonist -12 and D3 antag -100*.
Cc1nc([N+](=O)[O-])c(Sc2nc3ccccc3[nH]2)n1Cc1ccccc1 was read as B2AR arrestin 0%, DRD3 agonist -5, TSHR antagonist 10 and D3 antag -5.
`CCOC(=O)C1=CCC(c2ccccc2C)N(S(=O)(=O)c2ccc(C)cc2)C1` (centres undefined) gave DRD3 agonist -9 and D3 antag -50*.
Screening Fc1ccc2cnc(-c3ccccc3)c(-c3cccc(C(F)(F)F)c3)c2c1 returned B2AR arrestin -2%, DRD3 agonist -13, TSHR antagonist -24 and D3 antag -64*.
`COc1ccc(C(=O)Nc2cccc(-c3cn4ccsc4n3)c2)c(OC)c1` gave DRD3 agonist 63*.
Cc1cc2c(c(=O)n1Cc1cccnc1)C(Cc1ccccc1)C(C#N)=C(N)O2 (centres undefined) was read as B2AR arrestin 0%, DRD3 agonist -2, TSHR antagonist -9 and D3 antag -11.
`O=C(CN1CCCC1)Nc1ccc(Br)cc1` gave B2AR arrestin -1%, DRD3 agonist -1, TSHR antagonist 35 and D3 antag -17.
For CCN1CCN(c2cc(C)c3cc(NC(=O)c4cc(OC)c(OC)c(OC)c4)ccc3n2)CC1 the results were DRD3 agonist -26.
For C=C1C(=O)OC2C1CCC(C)=C1C(=O)C3OC3(C)C12 (centres undefined) the results were DRD3 agonist -58 and D3 antag -129*.
`O=C(COC(=O)c1cccnc1Cl)NC(=O)c1ccc(OC(F)F)cc1` gave B2AR arrestin 0%, DRD3 agonist -9 and D3 antag -53*.
`O=C(NC(c1ccccc1)c1ccc2ccccc2n1)C1CCN(Cc2cccc(C(F)(F)F)c2)CC1` (centres undefined) gave DRD3 agonist -21 and D3 antag -63*.
Screening c1ccc(CN2CCN(C(c3ccccc3)c3nnnn3Cc3ccccc3)CC2)cc1 (centres undefined) returned B2AR arrestin 0%, DRD3 agonist -10, TSHR antagonist -7 and D3 antag 0.
Screening CC(C)Cn1c(CNC(=O)c2ccccc2)nc2ccccc21 returned B2AR arrestin 0%, DRD3 agonist 11, TSHR antagonist 5 and D3 antag -56*.
CCNC(=O)C1CCCN(Cc2ccc(C(=O)OCC)cc2)CC1 (centres undefined) was read as DRD3 agonist -8 and D3 antag 0.
`CC(=O)Nc1ccc(-c2ccnc3c2CC(C)(C(=O)Nc2ccc(C(C)C)cc2)O3)cc1` (centres undefined) gave DRD3 agonist -10 and D3 antag -28.
Cc1ccc(S(=O)(=O)N/N=C/c2cccc(OC3CSC3)c2)cc1 was read as B2AR arrestin 0%, DRD3 agonist -6, TSHR antagonist 15 and D3 antag inconclusive.
Screening CCN(CC)c1nn2c(=O)c(C(=O)NCCc3cccc(C)c3)cnc2s1 returned DRD3 agonist -5.
For CCN1CCN(Cc2ccc(OC)c(OCc3ccccc3)c2)CC1 the results were DRD3 agonist -8 and D3 antag inconclusive.
For CC(=O)Oc1c(C)cc(Cl)cc1C(=O)Nc1ccc([N+](=O)[O-])cc1Cl the results were B2AR arrestin 0%, DRD3 agonist 5, TSHR antagonist -82* and D3 antag 4.
`Cc1ccc(N=c2ssnc2Cl)cc1` gave B2AR arrestin 0%, DRD3 agonist 15, TSHR antagonist -8 and D3 antag -27.
O=C(Nc1cnc(N2CCN(c3ccccc3)CC2)c(C(=O)O)c1)c1cccs1 was read as DRD3 agonist 7.
CSc1nc(N)nc2c1ncn2CC(=O)NCc1ccccc1 was read as B2AR arrestin 1%, DRD3 agonist 8, TSHR antagonist 8 and D3 antag 32.
Screening O=C(CCCc1ccccc1)NC1CC(=O)N(c2ccc(F)cc2)C1 (centres undefined) returned DRD3 agonist 1.
COc1ccc(Cn2c(=O)[nH]c3cc(C(=O)NC4CCN(Cc5ccccc5)CC4)ccc32)cc1 was read as B2AR arrestin 0%, DRD3 agonist -16, TSHR antagonist -12 and D3 antag -67*.
For COc1ccc(N2CCN(c3oc(/C=C/c4ccccc4OC)nc3C#N)CC2)cc1 the results were DRD3 agonist -14.
`C=CCn1c(-c2ccc(Cl)cc2)c[nH]c1=S` gave B2AR arrestin 20µM*, DRD3 agonist -1, TSHR antagonist -12 and D3 antag -109*.
Screening O=C(Nc1ccc(Cl)cc1)c1csc(COCCO)n1 returned DRD3 agonist 2 and D3 antag 0.
`Cc1nc2nc(SCc3c(F)cccc3Cl)nn2c(C)c1Cc1ccccc1` gave DRD3 agonist -12.
`C=CCc1ccc(OCCCCN2CCC(C)CC2)c(OC)c1` gave B2AR arrestin -1%, DRD3 agonist -19, TSHR antagonist 11 and D3 antag -59*.
Screening O=C(CN1CCCCCC1)Nc1ccc(Br)cc1 returned B2AR arrestin -2%, DRD3 agonist -29, TSHR antagonist 1 and D3 antag -114*.
`CC(C)c1nn2c(=O)cc(COC(=O)c3ccc(NC(=O)COc4ccccc4)cc3)nc2s1` gave DRD3 agonist 5.
Screening S=C(N/N=C/c1ccccc1Cl)Nc1ccccc1 returned B2AR arrestin 9%, DRD3 agonist -34, TSHR antagonist 41 and D3 antag -64*.
